20 molecules from PubChem BioAssay (Tox21) can be followed below.

Molecules are shown by their SMILES. Values joined by “and” are separate entries in the source; they are usually repeats but may differ in a detail not shown here. Equal values may be shown once. Inconclusive results are not listed. More than one record can exist for a structure, and the calls need not agree. Active and inactive are the calls of the source. Unless noted, calls follow the shape of the dose curve; as a rule, active = well fitted curve in the direction sought with a large enough effect in the repeat runs; inconclusive = weak or mixed curves; inactive = no such curve, though single readings can be large; an effect the other way counts as inactive or inconclusive.

Assay [1] can be described thus: qHTS assay to identify aromatase inhibitors - cell viability counter screen (AID 743084).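 Also: cells stimulated with testosterone during compound exposure; nearly all actives have a fitted effect of over 55% in size.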 Also: potency is read from the fitted curve at half-maximal effect. A general note: qHTS replaces the single test concentration by a dilution series.
For assay [2], the target named is Aryl hydrocarbon receptor (Homo sapiens) (UniProt P35869). The assay is described as follows: qHTS assay to identify small molecule that activate the aryl hydrocarbon receptor (AhR) signaling pathway (AID 743085). Also: nearly all actives have a fitted effect of over 15% in size. Also: potency is read from the fitted curve at half-maximal effect.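 As to activation: HG2L7.5c1 human HepG2 liver cells with stably integrated DRE-driven firefly reporter; series mostly up to about 70 µM.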 In outline: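 HepG2 cells (HG2L7.5c1) stably carrying a firefly luciferase reporter driven by 20 dioxin responsive elements were exposed to compound for 24 h at 37C after a 5 h settling period; luminescence rise (ONE-Glo) indicated activation.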

A short description of assay [3]: qHTS assay to identify small molecule that activate the aryl hydrocarbon receptor (AhR) signaling pathway - cell viability counter screen (AID 743086).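 Also: HepG2 liver cells carrying the AhR DRE luciferase reporter; series mostly up to about 70 µM; nearly all actives have a fitted effect of over 45% in size.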 Summed up:
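HepG2-AhR-luc (HG2L7.5c1) cells, 4000/well, were preincubated 5 h at 37C, exposed to compound in qHTS format for 24 hr at 37C, then given CellTiter-Fluor for 30 min; viability was read as fluorescence in the reporter wells.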

The target of assay [4] is Peroxisome proliferator-activated receptor gamma (Homo sapiens) (UniProt P37231). Description: qHTS assay to identify small molecule agonists of the peroxisome proliferator-activated receptor gamma (PPARg) signaling pathway (AID 743094; active = well fitted activation curve with a large enough effect in the signal ratio in the repeat runs, not every such curve was filed as active; the % refers to the signal ratio). In outline:
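Agonist activity was taken from a beta-lactamase reporter (FRET substrate, 1 h at room temperature) in HEK293H cells carrying a PPARg UAS-bla construct. Compounds in DMSO were incubated 17 h at 37C after a 5 h cell pre-incubation.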

Assay [5] shares this target. The assay is described as follows: qHTS assay to identify small molecule antagonists of the peroxisome proliferator-activated receptor gamma (PPARg) signaling pathway (AID 743191; calls by dose curve; also: series mostly up to about 63 µM; nearly all actives have a fitted effect of over 30% in size). Summed up:
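GeneBLAzer PPARg UAS-bla HEK293H cells carrying a UAS-driven beta-lactamase reporter were plated at 3000 cells/well, preincubated 5 h at 37C, then given compound for 17 h at 37C; LiveBLAzer B/G FRET substrate was read after 1 h at room temperature.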

Assay [6] in a line: qHTS assay for small molecule agonists of the antioxidant response element (ARE) signaling pathway (AID 743202; active = well fitted activation curve with a large enough effect in the signal ratio in the repeat runs, not every such curve was filed as active; the % refers to the signal ratio). Summed up: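 Following a 16 h, 37 C exposure of reporter HepG2 cells (ARE-driven beta-lactamase, 2,000 cells/well) to compounds, FRET substrate was applied for 2 h at room temperature and fluorescence intensity recorded.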
A short description of assay [7]: qHTS assay for small molecule agonists of the antioxidant response element (ARE) signaling pathway - cell viability counter screen (AID 743203; calls by dose curve; also: nearly all actives have a fitted effect of over 55% in size). Summed up: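 Viability counter screen: CellTiter-Glo luminescence, read after 30 min at room temperature, in ARE-bla HepG2 wells. Compound exposure lasted 16 h at 37C/5% CO2, following a 5 h pre-incubation of the cells after plating.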

A short description of assay [8]: qHTS assay for small molecule activators of the heat shock response signaling pathway - cell viability counter screen (AID 743209). Also: nearly all actives have a fitted effect of over 50% in size. Summed up:
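Cytotoxicity counter screen run in the same wells as the heat-shock bla reporter assay: HeLa HSE-bla cells, 5 h compound exposure at 37 C, viability read by CellTiter-Glo luminescence.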

The nature of assay [9]: qHTS assay for small molecule activators of the heat shock response signaling pathway (AID 743210; active = well fitted activation curve with a large enough effect in the signal ratio in the repeat runs, with a control signal flat, not every such curve was filed as active; the % refers to the signal ratio; also: series mostly up to about 63 µM). Summed up: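 Heat shock element–beta-lactamase HeLa reporter cells; qHTS with compounds for 5 h at 37 C; detection by FRET substrate fluorescence after 2.5 h at RT.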
The nature of assay [10]: qHTS assay to identify small molecule antagonists of the peroxisome proliferator-activated receptor gamma (PPARg) signaling pathway - cell viability counter screen (AID 743194). Also: nearly all actives have a fitted effect of over 55% in size. In outline:
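PPARg-UAS-bla HEK293H cells were plated, rested 5 h at 37 C, then treated with compounds plus rosiglitazone (50 nM final) for 17 h at 37 C; viability was then read by CellTiter-Glo luminescence after 30 min at room temperature.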

Sequence of Aryl hydrocarbon receptor (Homo sapiens) (P35869 whole entry, looked up): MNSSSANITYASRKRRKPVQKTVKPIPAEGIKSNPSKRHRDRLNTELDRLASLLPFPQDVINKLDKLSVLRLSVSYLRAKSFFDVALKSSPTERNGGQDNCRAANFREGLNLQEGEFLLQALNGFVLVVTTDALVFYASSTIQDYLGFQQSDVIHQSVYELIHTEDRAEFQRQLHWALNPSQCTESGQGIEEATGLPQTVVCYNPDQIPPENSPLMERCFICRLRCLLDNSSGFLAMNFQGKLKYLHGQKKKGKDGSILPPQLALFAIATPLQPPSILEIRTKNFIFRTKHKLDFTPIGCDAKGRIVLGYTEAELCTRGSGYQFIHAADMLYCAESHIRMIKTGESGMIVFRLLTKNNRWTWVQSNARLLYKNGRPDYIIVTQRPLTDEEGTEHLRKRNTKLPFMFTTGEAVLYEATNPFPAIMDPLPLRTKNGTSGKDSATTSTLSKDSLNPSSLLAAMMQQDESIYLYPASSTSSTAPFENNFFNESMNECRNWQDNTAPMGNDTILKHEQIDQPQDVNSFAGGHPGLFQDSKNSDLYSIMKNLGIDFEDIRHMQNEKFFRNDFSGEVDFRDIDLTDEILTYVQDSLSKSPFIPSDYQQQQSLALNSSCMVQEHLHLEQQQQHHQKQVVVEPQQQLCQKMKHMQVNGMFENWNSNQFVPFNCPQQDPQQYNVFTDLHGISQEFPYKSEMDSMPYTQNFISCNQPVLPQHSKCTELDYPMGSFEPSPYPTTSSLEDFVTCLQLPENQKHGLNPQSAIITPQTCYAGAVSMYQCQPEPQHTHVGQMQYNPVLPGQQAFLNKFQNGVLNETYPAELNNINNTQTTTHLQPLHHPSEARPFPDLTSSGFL
Sequence of Peroxisome proliferator-activated receptor gamma (Homo sapiens) (P37231 whole entry, looked up): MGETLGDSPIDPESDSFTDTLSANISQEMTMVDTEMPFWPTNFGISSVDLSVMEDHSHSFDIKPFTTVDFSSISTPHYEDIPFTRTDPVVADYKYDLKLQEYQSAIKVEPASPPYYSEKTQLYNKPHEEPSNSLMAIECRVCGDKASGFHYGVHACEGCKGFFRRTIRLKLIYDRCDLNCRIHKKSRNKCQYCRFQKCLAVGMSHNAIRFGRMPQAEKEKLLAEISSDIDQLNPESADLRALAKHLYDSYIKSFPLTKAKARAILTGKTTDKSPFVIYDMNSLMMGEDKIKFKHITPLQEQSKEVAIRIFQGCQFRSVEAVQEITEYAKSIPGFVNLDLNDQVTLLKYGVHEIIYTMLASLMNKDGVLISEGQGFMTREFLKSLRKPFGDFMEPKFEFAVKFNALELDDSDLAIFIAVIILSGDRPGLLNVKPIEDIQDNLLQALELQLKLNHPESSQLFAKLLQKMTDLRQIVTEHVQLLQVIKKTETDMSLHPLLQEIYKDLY

Regarding `FC(F)(F)c1ccc(Cl)cc1`, the Potency result in assay [1], in assay [2], in [5], in assay [6], in assay [7] and in assay [8] was “inactive” throughout. The Potency result in assay [9] is “inactive”. Moreover, the outcome in [3] and in assay [4] was inactive.
Turning to `CC(=O)/C=C/c1ccccc1`, the Potency result in assay [1], in assay [2], in assay [5], in [6], in [7] and in [8] was “inactive” each time. For the same molecule, the Potency result in assay [9] is “inactive”. For the same molecule, the call in assay [3], in [4] and in assay [10] was inactive.
As to `O=C(O)CCCc1ccc(N(CCCl)CCCl)cc1`, the Potency entry in assay [1] is “inactive and 30.6 µM (active)”. In addition, the Potency result in assay [2], in assay [5], in assay [6], in assay [7], in assay [8] and in [9] was “inactive” throughout. The molecule was classed as inactive in assay [3], in assay [4] and in [10].
As for `O=[N+]([O-])c1ccc(Cl)c(Cl)c1`, the Potency result in assay [1], in assay [2], in assay [5], in assay [6], in [7] and in [8] was “inactive” each time. The Potency result in assay [9] is “inactive”. For the same molecule, the outcome in assay [3], in assay [4] and in assay [10] was inactive.
Take `N#Cc1ccccn1`: the Potency entry in assay [1], in [2], in [5], in [6], in assay [7] and in assay [8] was “inactive” throughout. The molecule was called inactive in assay [3], in assay [4] and in [10].
On to `CN(C)C(=O)Cl`, for which the Potency entry in assay [1], in assay [2], in [5], in assay [6], in assay [7] and in assay [8] was “inactive” throughout. In addition, the Potency entry in assay [9] was “inactive”. For the same molecule, the outcome in assay [3], in [4] and in assay [10] was inactive.
As for `CN(C)NC(=O)CCC(=O)O`, the Potency result in [1], in assay [2], in [5], in assay [6], in assay [7] and in assay [8] was “inactive” in each case. Further, in [9], the Potency entry is “inactive”. The outcome in assay [3], in assay [4] and in [10] was inactive.
Consider `COP(=S)(OC)SCN1C(=O)c2ccccc2C1=O`, for which the Potency result in assay [1], in [2], in assay [5], in assay [6], in assay [7] and in assay [8] was “inactive” each time. Moreover, the Potency result in [9] is “inactive”. Also, the result in [3], in [4] and in assay [10] was inactive.
Take `O=[N+]([O-])c1cc([As](=O)(O)O)ccc1O`: the Potency result in [1], in assay [2], in [5], in assay [6], in [7] and in [8] was “inactive” throughout. In addition, in assay [9], the Potency entry was “inactive”. In addition, the molecule was classed as inactive in assay [3], in assay [4] and in assay [10].
Take `COc1nc(NC(C)C)nc(NC(C)C)n1`: the Potency result in [1], in assay [2], in [5], in [6], in [7] and in assay [8] was “inactive” throughout. Moreover, the Potency entry in assay [9] is “inactive”. Further, the call in assay [3], in assay [4] and in [10] was inactive.
For the molecule `CNCC(O)c1ccc(O)cc1` (stereo not given), the Potency result in assay [1], in [2], in [5], in assay [7], in [8] and in [9] was “inactive” in each case. Also, the call in assay [3], in assay [4] and in assay [10] was inactive.
Regarding `O=C/C=C/c1ccccc1`, the Potency result in assay [1], in [2], in assay [5], in assay [6], in assay [7] and in assay [8] was “inactive” in each case. Besides, the Potency result in [9] is “inactive”. In addition, the call in [3] and in assay [4] was inactive.
As for `OCC(O)CCl` (stereo not given), the Potency entry in assay [1], in assay [2], in assay [5], in assay [6], in assay [7] and in assay [8] was “inactive” in each case. The Potency result in [9] is “inactive”. Moreover, the molecule was called inactive in [3], in assay [4] and in [10].
For the molecule `CN(C)C(=O)Nc1cccc(C(F)(F)F)c1`, the Potency entry in assay [1], in assay [2], in assay [5], in assay [6], in assay [7] and in [8] was “inactive” throughout. Further, in assay [9], the Potency entry is “inactive”. In addition, the call in assay [3] and in assay [4] was inactive.
In the case of `CNc1cnn(-c2cccc(C(F)(F)F)c2)c(=O)c1Cl`, the Potency result in assay [1], in [5], in assay [7], in assay [8] and in assay [9] was “inactive” each time. For the same molecule, the Potency in [2] was 27.3 µM (active). The call in [3], in [4] and in assay [10] was inactive.
For `Cl[C@H]1OCCO[C@@H]1Cl`, the Potency result in [1], in assay [2], in [5], in [6], in assay [7] and in assay [8] was “inactive” throughout. Moreover, the Potency entry in [9] was “inactive”. Also, the molecule was classed as inactive in assay [3] and in [4].
In the case of `C=CC#N`, the Potency result in assay [1], in [2], in assay [5], in assay [6], in assay [7] and in assay [8] was “inactive” each time. Besides, in assay [9], the Potency result was “inactive”. Further, the molecule was classed as inactive in [3], in assay [4] and in assay [10].
Regarding `COC(C)(C)CCCC(C)C/C=C/C(C)=C/C(=O)OC(C)C` (stereo not given), the Potency entry in assay [1], in assay [5], in [6], in [7] and in assay [8] was “inactive” each time. For the same molecule, the Potency result in assay [2] was “inactive and 60.1 µM (active)”. The outcome in [3] and in assay [4] was inactive.
As for `OC[C@@H](O)[C@H]1O[C@@H]2O[C@H](C(Cl)(Cl)Cl)O[C@@H]2[C@H]1O`, the Potency entry in [1], in assay [2], in assay [5], in [6], in assay [7] and in [8] was “inactive” throughout. Besides, the Potency result in [9] was “inactive”. In addition, the result in assay [3], in [4] and in assay [10] was inactive.
Take `OCc1ccco1`: the Potency result in assay [1], in assay [2], in [5], in [6], in assay [7] and in [8] was “inactive” throughout. The Potency result in [9] is “inactive”. The molecule was classed as inactive in assay [3] and in assay [4].
